Source: PubChem BioAssay
For some of these results: Results with a measured potency or affinity are listed apart. Calls of active or inactive are those of the source. Unless noted, no rule for the calls is given here.

Assays:
[1] = antimalarial activity against Dd2 strain (AID 2302;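 active = growth inhibition above 50% at the single 2 µM test dose, taken to imply half-maximal potency below 2 µM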;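 also: 0% = DMSO untreated growth and 100% = chloroquine plus artemisinin killed control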); conditions: P. falciparum Dd2 in RBCs, LDH growth readout, 72 h; at 2 µM; active compounds read high
[2] = human hepatoma cell viability loss – ATP luminescence, cytotoxicity control for P. falciparum antimalarial project, primary screen (AID 2303;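 active = inhibition above 50%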;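 also: 0% = DMSO wells and 100% = digitonin-killed cells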); conditions: HepG2 viability, 24-48 h, at 10 µM, active compounds read high
[3] = target: L-lactate dehydrogenase (Plasmodium falciparum (isolate CDC / Honduras)) (UniProt Q27743); experiment: PfLDH activity inhibition – cell lysate, 3D7 strain, counter-screen for P. falciparum growth inhibition project (AID 2304);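 also: 0% = vehicle and 100% = reference inhibitor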; conditions: P. falciparum 3D7 crude extract, LDH APAD/NBT absorbance; at 2 µM; active compounds read high
Chain of L-lactate dehydrogenase (Plasmodium falciparum (isolate CDC / Honduras)) (Q27743 whole entry, looked up): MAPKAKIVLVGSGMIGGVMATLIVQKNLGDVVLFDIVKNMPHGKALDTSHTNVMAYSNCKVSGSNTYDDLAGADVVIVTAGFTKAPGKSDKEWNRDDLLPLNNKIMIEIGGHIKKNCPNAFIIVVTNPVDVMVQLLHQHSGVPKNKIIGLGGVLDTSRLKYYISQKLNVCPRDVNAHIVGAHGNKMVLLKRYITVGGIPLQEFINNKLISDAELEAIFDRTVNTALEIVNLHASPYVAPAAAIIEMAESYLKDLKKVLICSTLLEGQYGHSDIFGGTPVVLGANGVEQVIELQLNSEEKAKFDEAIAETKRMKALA

[4] = inhibition of 3D7 malaria parasite growth – strain 3D7 (AID 2306);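 also: 0% = DMSO wells and 100% = chloroquine plus artemisinin control wells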; conditions: P. falciparum 3D7 erythrocytic growth, LDH absorbance, 72 h; at 2 µM; active compounds read high
[5] = target: Calcium-dependent protein kinase 1 (Plasmodium falciparum (isolate 3D7)) (UniProt P62344); experiment: PfCDPK1 kinase inhibitors, biochemical, TCAMS library (AID 1159585; cut-off not given, nearly all actives have IC50 up to about 0.98 µM;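 also: inhibitors leave more ATP so luminescence rises with inhibition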); conditions: recombinant PfCDPK1, Kinase-Glo ATP depletion luminescence
Chain of Calcium-dependent protein kinase 1 (Plasmodium falciparum (isolate 3D7)) (P62344 whole entry, looked up): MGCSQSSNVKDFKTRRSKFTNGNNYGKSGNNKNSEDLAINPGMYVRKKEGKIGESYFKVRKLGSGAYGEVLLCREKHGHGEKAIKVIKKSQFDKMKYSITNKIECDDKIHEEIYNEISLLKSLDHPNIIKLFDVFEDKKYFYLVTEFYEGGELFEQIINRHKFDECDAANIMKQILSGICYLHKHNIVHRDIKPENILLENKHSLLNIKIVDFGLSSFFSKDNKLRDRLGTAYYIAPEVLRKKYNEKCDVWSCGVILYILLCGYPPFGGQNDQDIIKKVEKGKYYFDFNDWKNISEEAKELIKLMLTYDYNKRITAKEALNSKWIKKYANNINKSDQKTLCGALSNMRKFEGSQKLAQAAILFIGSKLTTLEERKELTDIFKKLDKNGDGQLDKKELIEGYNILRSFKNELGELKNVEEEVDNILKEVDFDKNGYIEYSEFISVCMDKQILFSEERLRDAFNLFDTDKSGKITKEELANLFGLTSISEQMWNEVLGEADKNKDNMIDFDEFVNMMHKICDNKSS

[6] = target: Plasmodium falciparum protein kinase 6 (PK6, PF3D7_1337100) (UniProt Q8IDW1); experiment: PfPK6 kinase inhibitors, biochemical, TCAMS library (AID 1159586); conditions: recombinant PfPK6, Kinase-Glo ATP depletion luminescence
Chain of Plasmodium falciparum protein kinase 6 (PK6, PF3D7_1337100) (Q8IDW1 1-305): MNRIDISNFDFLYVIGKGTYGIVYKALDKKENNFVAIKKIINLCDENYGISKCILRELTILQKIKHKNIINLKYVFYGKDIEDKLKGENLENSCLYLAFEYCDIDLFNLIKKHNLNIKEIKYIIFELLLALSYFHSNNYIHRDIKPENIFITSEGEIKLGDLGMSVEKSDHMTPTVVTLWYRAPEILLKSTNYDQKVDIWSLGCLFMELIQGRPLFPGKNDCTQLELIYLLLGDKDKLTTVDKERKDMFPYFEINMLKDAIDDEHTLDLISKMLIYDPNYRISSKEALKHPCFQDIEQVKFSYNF

[7] = target: Protein kinase 7 (PK7), Plasmodium falciparum 3D7 (PF3D7_0213400) (UniProt Q7YTF7); experiment: inhibition of Plasmodium PK7 catalytic activity – biochemical, TCAMS antimalarial set, Kinase-Glo luminescence (AID 1159587); conditions: recombinant PfPK7, Kinase-Glo ATP depletion luminescence
Chain of Protein kinase 7 (PK7), Plasmodium falciparum 3D7 (PF3D7_0213400) (Q7YTF7 1-343): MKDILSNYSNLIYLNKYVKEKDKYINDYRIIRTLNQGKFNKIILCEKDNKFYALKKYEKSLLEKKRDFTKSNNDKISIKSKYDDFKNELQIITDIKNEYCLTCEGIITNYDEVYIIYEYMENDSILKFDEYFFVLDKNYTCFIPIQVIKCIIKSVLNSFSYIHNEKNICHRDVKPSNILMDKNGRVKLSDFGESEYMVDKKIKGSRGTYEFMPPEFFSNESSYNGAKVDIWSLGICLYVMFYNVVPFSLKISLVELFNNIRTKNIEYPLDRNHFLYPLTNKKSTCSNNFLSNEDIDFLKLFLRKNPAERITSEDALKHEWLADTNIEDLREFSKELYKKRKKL

[8] = target: Calcium-dependent protein kinase 4 (Plasmodium falciparum (isolate 3D7)) (UniProt Q8IBS5); experiment: PfCDPK4 kinase inhibitors, biochemical, TCAMS library (AID 1159588; cut-off not given, nearly all actives have IC50 up to about 0.91 µM); conditions: recombinant PfCDPK4, Kinase-Glo ATP depletion luminescence
Chain of Calcium-dependent protein kinase 4 (Plasmodium falciparum (isolate 3D7)) (Q8IBS5 whole entry, looked up): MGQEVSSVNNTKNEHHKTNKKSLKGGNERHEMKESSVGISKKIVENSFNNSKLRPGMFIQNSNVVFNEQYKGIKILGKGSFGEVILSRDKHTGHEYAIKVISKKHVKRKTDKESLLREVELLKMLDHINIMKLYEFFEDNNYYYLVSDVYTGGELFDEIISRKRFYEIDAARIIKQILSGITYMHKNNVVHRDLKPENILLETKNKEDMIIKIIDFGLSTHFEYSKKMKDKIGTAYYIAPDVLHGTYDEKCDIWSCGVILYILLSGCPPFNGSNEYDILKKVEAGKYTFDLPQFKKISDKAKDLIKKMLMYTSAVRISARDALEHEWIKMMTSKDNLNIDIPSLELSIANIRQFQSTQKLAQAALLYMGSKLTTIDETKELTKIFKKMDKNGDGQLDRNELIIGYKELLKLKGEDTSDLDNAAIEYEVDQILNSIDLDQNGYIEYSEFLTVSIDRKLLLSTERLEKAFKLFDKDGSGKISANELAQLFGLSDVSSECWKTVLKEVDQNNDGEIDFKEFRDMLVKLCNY

SMILES | growth inhibition [1] | inhibition [2] | inhibition [3] | growth inhibition [4] | outcome [5] | outcome [6] | outcome [7] | outcome [8]
FC(F)(F)c1ccc2c(NCCNc3ccnc4cc(C(F)(F)F)ccc34)ccnc2c1 | 100% (active) | 21% (inactive) | 1% (inactive) | 101% (active) | inactive | inactive | inactive | inactive
Cc1nc(-c2cccc(Nc3nccc(NCC(O)c4cccc(F)c4)n3)c2)cs1 (stereo not drawn) | 59% (active) | 39% (inactive) | 1% (inactive) | 98% (active) | inactive | inactive | inactive | inactive
O=C(C=NO)Nc1ccccc1[N+](=O)[O-] | -2% (inactive) | -14% (inactive) | -2% (inactive) | 99% (active) | inactive | inactive | inactive | inactive
CC1SC(=S)NC1C(=O)O (stereo not drawn) | -1% (inactive) | 3% (inactive) | 0% (inactive) | 94% (active) | inactive | inactive | inactive | inactive
O=c1[nH]c2c(cc1CNC1CCCCC1)c(-c1ccc(F)cc1)nn2-c1ccccc1 | 88% (active) | 8% (inactive) | 6% (inactive) | 99% (active) | inactive | inactive | inactive | inactive
CN(C)CCOc1ccc(-n2c(-c3nonc3N)nc3cncc(-c4ccc(F)cc4)c32)cc1 | 7% (inactive) | 10% (inactive) | 5% (inactive) | 97% (active) | inactive | inactive | inactive | inactive
COc1cc([N+](=O)[O-])ccc1NC(=O)Nc1ccc(OC(F)(F)F)cc1 | 72% (active) | 14% (inactive) | 3% (inactive) | 84% (active) | inactive | inactive | inactive | inactive
CCn1c(C2CCN(CCC3CCN(C(=O)/C=C/c4ccc(Cl)c(Cl)c4)CC3)CC2)nc2ccccc21 | 0% (inactive) | 17% (inactive) | 2% (inactive) | 86% (active) | inactive | inactive | inactive | inactive
COc1cc(C=CC(=O)N2CCC(CCN3CCC(c4c[nH]c5ccccc45)CC3)CC2)cc(OC)c1 | 23% (inactive) | 39% (inactive) | -5% (inactive) | 92% (active) | inactive | inactive | inactive | inactive
O=C(Nc1cccc(CN2CCCN(Cc3ncc[nH]3)CC2)c1)c1ccc2ccccc2c1 | 2% (inactive) | 13% (inactive) | -1% (inactive) | 100% (active) | inactive | inactive | inactive | inactive
Clc1cccnc1N1CCN(c2ncccc2Cl)CC1 | 0% (inactive) | 2% (inactive) | 4% (inactive) | 97% (active) | inactive | inactive | inactive | inactive
CCn1c(SCc2ccccc2)nc2c1c(=O)[nH]c(=O)n2C | 30% (inactive) | 1% (inactive) | -1% (inactive) | 96% (active) | inactive | inactive | inactive | inactive
O=C(NC1CCN(Cc2ccccc2)CC1)c1ccc(-c2nc3cc(Cl)c(Cl)cc3[nH]2)s1 | 99% (active) | 17% (inactive) | -1% (inactive) | 103% (active) | inactive | inactive | inactive | inactive
c1ccc2c(CNc3nc(NCC4CCCCC4)nc4nc[nH]c34)cccc2c1 | 44% (inactive) | -2% (inactive) | -2% (inactive) | 89% (active) | inactive | inactive | inactive | inactive
Cc1cccc2[nH]c(-c3ccc(-c4cccc(CN5CCC(CCN6CCCCC6)CC5)c4)s3)nc12 | 100% (active) | 99% (active) | -3% (inactive) | 101% (active) | inactive | inactive | inactive | inactive
CS(=O)(=O)c1ccc2c(c1)CCN(CCC1CCC(NC(=O)c3cc4cccc(Br)c4[nH]3)CC1)CC2 (stereo not drawn) | 7% (inactive) | 27% (inactive) | -8% (inactive) | 92% (active) | inactive | inactive | inactive | inactive
CS(=O)(=O)Nc1ccc2[nH]cc(C3CCN(CC4CCC(NC(=O)/C=C/c5ccc(Cl)c(Cl)c5)CC4)CC3)c2n1 (stereo not drawn) | 10% (inactive) | 2% (inactive) | -5% (inactive) | 99% (active) | inactive | inactive | inactive | inactive
CCC(CC)(CCC#N)CN(C[C@@H](O)[C@H](Cc1ccccc1)NC(=O)OC(C)(C)C)S(=O)(=O)c1ccc(OC)cc1 | 66% (active) | -12% (inactive) | 0% (inactive) | 82% (active) | inactive | inactive | inactive | inactive
CCCCNS(=O)(=O)c1ccc(NC(=O)c2cc([N+](=O)[O-])ccc2Cl)cc1 | 47% (inactive) | 12% (inactive) | -3% (inactive) | 92% (active) | inactive | inactive | inactive | inactive
Cc1cccc(CN2CCN(c3ncc(C(=O)NC4CC4)cc3Cl)CC2)c1 | 73% (active) | 2% (inactive) | -4% (inactive) | 84% (active) | inactive | inactive | inactive | inactive
O=C(COc1ccccc1Cc1ccccc1)Nc1cc(Cl)ccc1-n1cncn1 | 93% (active) | 5% (inactive) | -2% (inactive) | 92% (active) | inactive | inactive | inactive | inactive

SMILES | growth inhibition [1] | inhibition [2] | inhibition [3] | growth inhibition [4] | outcome [5] | outcome [6] | outcome [7] | outcome [8]
COc1ccc2c(NN=CC=Cc3ccccc3)cc(C)nc2c1 | 56% (active) | 18% (inactive) | 2% (inactive) | 99% (active) | inactive | inactive | inactive | inactive
O=C(/C=C/c1ccc(Cl)c(Cl)c1)N1CCN(C(=O)Nc2ccc(C(F)(F)F)cc2)CC1 | 101% (active) | 47% (inactive) | 4% (inactive) | 98% (active) | inactive | inactive | inactive | inactive
COc1ccc(C=NNc2cc(C)nc3ccc(C)cc23)c2ccccc12 | 55% (active) | 28% (inactive) | 4% (inactive) | 94% (active) | inactive | inactive | inactive | inactive
CC(C)N1CCN(C(=O)c2ccc(CNCCCN3CCN(c4cccc(Cl)c4Cl)CC3)o2)CC1 | 36% (inactive) | 41% (inactive) | 1% (inactive) | 98% (active) | inactive | inactive | inactive | inactive
Cc1[nH]cc(Br)c(=O)c1-c1ccc(Oc2ccc(OC(F)(F)F)cc2)cc1 | 92% (active) | 22% (inactive) | -2% (inactive) | 96% (active) | inactive | inactive | inactive | inactive
COc1ccc2nccc([C@@H](O)CN3CCC(NCCNc4cccc(F)c4)CC3)c2c1 | 73% (active) | 11% (inactive) | 0% (inactive) | 98% (active) | inactive | inactive | inactive | inactive
COc1cc(NC(=O)c2sc(-c3ccc(Cl)cc3)cc2NC(=O)c2ccncc2)ccc1OCCN1CCCC1 | 100% (active) | 100% (active) | 3% (inactive) | 100% (active) | inactive | inactive | inactive | inactive
O=C(Nc1ccc(Cl)cc1C(=O)Nc1cccc(F)c1)c1ccc([N+](=O)[O-])cc1 | 54% (active) | 10% (inactive) | 0% (inactive) | 89% (active) | inactive | inactive | inactive | inactive
CN1CCN(c2ccc3nc(-c4ccc5nc(-c6ccc(O)cc6)[nH]c5c4)[nH]c3c2)CC1 | 100% (active) | -11% (inactive) | 3% (inactive) | 99% (active) | inactive | inactive | inactive | inactive
N#Cc1cccc(-c2ccc(C(=O)Nc3ccc4c(c3)CCN(C3CCC3)CC4)cn2)c1 | 5% (inactive) | 26% (inactive) | -2% (inactive) | 96% (active) | inactive | inactive | inactive | inactive
OC(CNCc1ccccc1)c1cc(OCc2ccccc2)cc(OCc2ccccc2)c1 (stereo not drawn) | 76% (active) | -14% (inactive) | 3% (inactive) | 98% (active) | inactive | inactive | inactive | inactive
Cc1cc(Cl)c(S(=O)(=O)NC(C)(C)C)cc1OCC(=O)NC1CCCCC1 | 53% (active) | 10% (inactive) | -5% (inactive) | 93% (active) | inactive | inactive | inactive | inactive
CC1(C)N=C(N)N=C(N)N1OCCCOc1cccc2ccccc12 | 86% (active) | 67% (active) | 4% (inactive) | 95% (active) | inactive | inactive | inactive | inactive
CN1CCc2ccc(NC(=O)Nc3cccc([N+](=O)[O-])c3)cc2C1 | 3% (inactive) | -5% (inactive) | 0% (inactive) | 87% (active) | inactive | inactive | inactive | inactive
Cc1[nH]c(C)c(-c2ccc(-c3ccc(Cl)cc3)nc2)c(=O)c1Br | 96% (active) | 21% (inactive) | 3% (inactive) | 97% (active) | inactive | inactive | inactive | inactive
O=C(C=Cc1ccc(-c2ccccc2)cc1)N1CCC(CCN2CCC(c3c[nH]c4ccccc34)CC2)CC1 | 16% (inactive) | 44% (inactive) | 2% (inactive) | 87% (active) | inactive | inactive | inactive | inactive
Oc1cc(Nc2ccnc3cc(-c4ccc(CN5CCCCC5)o4)ccc23)c(Cl)cc1F | 81% (active) | 30% (inactive) | 5% (inactive) | 101% (active) | inactive | inactive | inactive | inactive
CCOc1ccc(C(=O)Nc2nonc2-c2ccc(OC)c(OC)c2)cc1 | 42% (inactive) | 7% (inactive) | 5% (inactive) | 95% (active) | inactive | inactive | inactive | inactive
COC(=O)c1ccc(C2OC3(C(=O)c4ccccc4C3=O)C(OC)=C2Cl)cc1C(C)=O (stereo not drawn) | 85% (active) | -3% (inactive) | -2% (inactive) | 99% (active) | inactive | inactive | inactive | inactive
O=C(Nc1ccc(C(=O)Oc2cccc3ccccc23)cc1)N[C@@H](Cc1ccc(O)cc1)C(=O)NC1CCN(Cc2ccc(O)cc2)C1 (stereo partly drawn) | -5% (inactive) | -1% (inactive) | 1% (inactive) | 87% (active) | inactive | inactive | inactive | inactive
